# High-throughput results from PubChem BioAssay.
# sEH activator = soluble epoxide hydrolase (human) activation. activation, % at 2 µM. AID 717. purified human sEH enzymatic activity, activator screen. 91,000 compounds, 0.04% hits; in the data active = activation above about 37%
# Target sequence (P34913 whole entry, looked up): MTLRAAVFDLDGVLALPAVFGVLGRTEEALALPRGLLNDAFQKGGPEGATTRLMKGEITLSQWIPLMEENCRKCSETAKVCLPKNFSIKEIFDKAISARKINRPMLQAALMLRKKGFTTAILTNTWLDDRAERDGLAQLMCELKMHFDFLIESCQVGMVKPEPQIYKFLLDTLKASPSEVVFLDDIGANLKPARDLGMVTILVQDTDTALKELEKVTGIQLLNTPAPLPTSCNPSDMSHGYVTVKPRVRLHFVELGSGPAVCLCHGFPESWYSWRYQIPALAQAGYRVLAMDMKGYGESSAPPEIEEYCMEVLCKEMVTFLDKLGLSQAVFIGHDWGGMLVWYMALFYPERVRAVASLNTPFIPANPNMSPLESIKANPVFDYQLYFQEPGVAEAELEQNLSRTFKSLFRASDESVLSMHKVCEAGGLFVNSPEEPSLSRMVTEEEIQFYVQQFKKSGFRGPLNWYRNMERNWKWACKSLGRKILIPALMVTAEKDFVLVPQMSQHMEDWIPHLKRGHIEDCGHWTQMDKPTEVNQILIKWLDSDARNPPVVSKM
# PostGolgi yeast = growth inhibition of a yeast mutant, post-Golgi transport screen; post-Golgi transport phenotypic cell assay; inhibition, % at 10 µM; 98,000 compounds, 0.9% hits;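 also: yeast cells grown in 1536-well plates; yeast grown about 18 h at 30C before absorbance read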
# sEH inh = inhibitors of human soluble epoxide hydrolase. P34913. recombinant human sEH enzymatic activity assay. inhibition, % at 2 µM. 91,000 compounds, 0.34% hits. AID 707; in the data active = inhibition above about 80%
# PostGolgi ctrl = growth of the yeast control strain, post-Golgi counter-screen; efflux-deficient yeast background strain, growth absorbance A615, 16 h; inhibition, % at 10 µM; 98,000 compounds, 5% hits; AID 738
# Cav3 T inh = human Cav3.2 channel inhibition, primary screen | AID 449739 | B-score at 10 µM | 100,000 compounds, 4% hits | Cav3.2-expressing cells, Fluo-4 calcium fluorescence FDSS; hits give low values;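 active = single-dose well whose peak fluorescence ratio is a statistical outlier from its plate by either plate-standardised score or position-corrected B-score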
# An asterisk follows results filed as active; nt = no result given. Compounds with a hit are over-represented: about 7.8% of the library has one in this group of screens. Rule as the data show it, unless noted: active = inhibition above about 30%; inactive = the rest.
SMILES,sEH activator,PostGolgi yeast,sEH inh,PostGolgi ctrl,Cav3 T inh
O=c1ccc(/C=C/c2ccccc2)nn1Cc1ccccc1Cl,7,-5,-10,41*,0.62
Cc1csc(N2CCc3ccccc32)n1,8,13,-6,31*,-0.029
CC1=C(C(=O)Nc2cccnc2)C(c2ccc(C(C)C)cc2)n2ncnc2N1 (centres undefined),-1,1,1,7,0.015
OC(CSc1ccccc1Cl)CN1CCN(c2ccc(F)cc2)CC1 (centres undefined),-4,28,6,31*,-3.1
CCCCn1c(SCC(=O)NCc2cccs2)nc2c1c(=O)n(C)c(=O)n2C,-9,-2,10,3,0.81
C/C(=N\S(=O)(=O)c1ccc(C)cc1)N1CCN(S(=O)(=O)c2ccccc2)C1C(C)C (centres undefined),-30,-12,31,15,-0.28
O=C(CCCN1C(=O)c2cccc3cccc(c23)C1=O)N1CCc2ccccc2C1,-7,23,7,8,-0.81
CSc1nc2ccccc2n1CC(=O)Nc1c(C)cccc1C,1,nt,4,nt,-0.44
Cc1cccc(C)c1NC(=O)C(c1ccc([N+](=O)[O-])cc1)N1CCCCC1 (centres undefined),6,-1,-4,0,-5.6*
COc1ccc(CCn2c(C)cc3c(c2=O)C(c2ccc4c(c2)OCO4)C(C#N)=C(N)O3)cc1OC (centres undefined),nt,8,nt,17,1
Cc1cc(C(=O)OCC(=O)Nc2ncc(C(F)(F)F)cc2Cl)c(C)o1,nt,0,nt,4,nt
Cc1ccc(NC(=O)C2CCN(S(=O)(=O)c3c(C)n[nH]c3C)CC2)nc1,nt,0,nt,35*,0.14
Cc1noc(C)c1S(=O)(=O)N1CCC(C(=O)Nc2ccc(OC(F)(F)F)cc2)CC1,-45,-4,46,11,0.099
CCn1c(COc2ccc(Cl)cc2)nnc1SCc1ccc(C#N)cc1,-15,-10,18,34*,-5
Cc1ccc(Cn2ncc3c(N4CCN(c5ccccc5C)CC4)ncnc32)cc1,12,-4,-12,12,-5.6*
C/C(=N\NC(=S)Nc1cccc(C)c1)c1ccccc1,4,-1,-3,33*,-1.3
COc1ccc(OC)c(NC(=O)C(=O)/C=C(\O)c2cc(OC)ccc2OC)c1,5,11,-3,30*,-5.2*
Cc1ccc(N2C(=S)N=C(Nc3ccccc3C)C23CCOC(C)(C)C3)cc1 (centres undefined),8,1,-5,20,-6.1*
O=S(=O)(Nc1ccc(Cc2ccncc2)cc1)c1ccc(Cl)c(Cl)c1,9,107*,-8,96*,-0.92
O=C(CSc1nc2ccccc2c(=O)n1NC(=O)Cc1ccccc1)NCc1ccccc1Cl,-8,12,5,7,-3.2
Cc1ccc(C)c(C(=O)Cn2ncc(Cl)c(Cl)c2=O)c1,-7,18,7,18,3.2
COc1ccc(NC2c3ccccc3C(=O)N2Cc2ccco2)cc1OC (centres undefined),nt,-12,nt,1,0.34
CCOc1cc(-c2ccc(N)c(OCC)c2)ccc1N,-11,16,13,8,-5.4*
N#Cc1ccc(CSc2nnc(-c3cccnc3)n2-c2ccccc2)cc1,nt,0,nt,-2,1.9
Cc1cc(C)n2c(SCc3ccc(C#N)cc3)nnc2n1,5,9,-6,-6,nt
SMILES,sEH activator,PostGolgi yeast,sEH inh,PostGolgi ctrl,Cav3 T inh
O=[N+]([O-])c1cc(S(=O)(=O)C(F)(F)F)ccc1Sc1nc2ccccc2[nH]1,-15,27,14,70*,-4.5*
CCOC(=O)c1cc(NC(=O)c2c(C)noc2C)cc(C(=O)OCC)c1,-13,-13,11,11,-0.13
CC12CC(NC(=O)N1CCc1ccccc1)c1cc(Cl)ccc1O2 (centres undefined),15,0,-12,7,-0.59
COc1ccccc1CNC(=O)C(CC(C)C)NC(=O)C1CCC(C)CC1 (centres undefined),-19,15,17,11,-5.8*
CCn1c(SCC(=O)NCc2ccc3c(c2)OCO3)nnc1-c1cccs1,-8,1,10,-10,1.3
CCCn1c(SCC(=O)Nc2ccccc2C(=O)OC)nc2c1c(=O)n(C)c(=O)n2C,6,-10,-2,15,-1.5
CC(C(=O)N1c2ccccc2CCc2ccccc21)n1nnc(-c2ccc(N(C)C)cc2)n1 (centres undefined),-5,nt,4,nt,-5.5*
CCOC(=O)C1=C(c2ccccc2)NC(SCC(=O)Nc2cccc(C)c2)=C(C#N)C1c1ccco1 (centres undefined),-6,-20,6,1,-2.1
CN(C)S(=O)(=O)Oc1ccsc1C(=O)Nc1ccc(Cl)cc1,3,-2,-2,4,-4.4*
Cc1ccc(N(Cc2ccco2)C(=O)c2cccc(S(=O)(=O)N(C)C)c2)cc1,14,11,-11,13,-4.3*
CCNc1nc(NC(C)C)nc(N(C#N)CCOc2ccccc2)n1,-3,-13,5,16,-5*
C=CC[C@@H]1C=C(C)C[C@H](C)C[C@H](OC)[C@H]2O[C@@](O)(C(=O)C(=O)N3CCCC[C@H]3C(=O)O[C@H](/C(C)=C/[C@@H]3CC[C@@H](O)[C@H](OC)C3)[C@H](C)[C@@H](O)CC1=O)[C@H](C)C[C@@H]2OC,nt,nt,nt,nt,-4.1
CN1CCN(CC#CCn2c3ccccc3c3ccccc32)CC1,1,-3,-4,-3,0.17
CC(C)CCNC(=O)CN(C(=O)Cn1nnc(-c2ccccc2F)n1)c1cccc2c1CCCC2,-55,0,56,11,-8*
C=C(C)COc1ccc(-c2[nH]ncc2Oc2cccc(OC)c2)c(O)c1,0,16,3,30*,-0.44
COc1ccc(-c2csc(NC(=O)C3COc4ccccc4O3)n2)cc1OC (centres undefined),nt,nt,nt,nt,-2.3
COc1c(Cl)cc(-c2noc(C)c2C(=O)NCc2ccccc2)cc1Cl,14,-1,-15,10,-2.5
Cc1nc2cc(N3CCCCC3)c(NC(=O)c3ccncc3)cc2c(=O)n1Cc1ccc(Cl)cc1,8,11,-7,-23,nt
Cc1nn2c(-c3ccccc3)nnc2c2ccccc12,-3,-1,6,31*,2.2
Cc1nc(SCC(=O)Nc2ccccc2)c2oc3ccccc3c2n1,0,-11,-2,16,-0.57
COc1cc(C2C(C#N)=C(N)OC3=C2C(=O)CCC3)c([N+](=O)[O-])cc1OC (centres undefined),0,0,0,27,-3.6
CC(=O)c1ccc(C(=O)Nc2nnc(-c3ccc(Cl)cc3)o2)cc1,nt,nt,nt,nt,-3.8
O=C1NC(=Nc2cccc(Cl)c2)SC1Cc1cccc(Cl)c1Cl (centres undefined),-19,-7,20,48*,0.12
COc1ccc([N+](=O)[O-])cc1NC1CCCCC1,-4,-2,6,12,-5*
OCCN(CCO)CC(O)COCCC12CC3CC(CC(C3)C1)C2 (centres undefined),0,-9,-1,8,0.68
CCc1ccccc1N(C(=O)CCC(=O)Nc1cc(C)on1)C(C(=O)NC1CCCC1)c1ccco1 (centres undefined),nt,nt,nt,nt,-2.3
Cc1ccc(C(=O)N2CCN(C3c4cccc5cccc(c45)C3NS(=O)(=O)c3ccccc3)CC2)cc1 (centres undefined),-19,27,21,-8,-1.3
COC(C[C@H](O)[C@@H](C)[C@H](O)COCc1ccccc1)OC,nt,nt,nt,nt,0.52
CC(C)CC(=O)NC(NC(=S)Nc1sc2c(c1C#N)CCCC2)C(Cl)(Cl)Cl (centres undefined),-9,3,7,11,-5.3*
